Most compounds without a hit are left out; they make up all but 3.4% or so of the library.
GPR151 activ: activators of human GPR151, primary screen, cell-based, PathHunter beta-arrestin, luminescence; G-protein coupled receptor 151 (Homo sapiens), Q8TDV0; PathHunter beta-arrestin GPR151 cells; activation, % at 11.2 µM; hit rate 1% among 650,000; AID 1508602, 2020; in the data active means activation above about 4.9%
FBW7 act: FBW7 E3 ligase activators, primary screen, biochemical, AlphaScreen, human; F-box/WD repeat-containing protein 7 (Homo sapiens), Q969H0; AlphaScreen FBW7–phospho-cyclin E peptide binding, activator screen; normalized activity (activation), % at 26.1 µM; hit rate 0.13% among 650,000; in the data active means normalized activity above about 1.9%;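 further: purified mutant Fbw7 with reduced substrate affinity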
MITF primary: MITF inhibitors, primary screen, biochemical, AlphaScreen, human | hit rate 0.91% among 650,000 | Microphthalmia-associated transcription factor (Homo sapiens), O75030 | inhibition, % at 2.6 µM | AlphaScreen MITF homodimerization, bead proximity signal; in the data active means inhibition above about 50%
Target sequence (O75030 whole entry, looked up): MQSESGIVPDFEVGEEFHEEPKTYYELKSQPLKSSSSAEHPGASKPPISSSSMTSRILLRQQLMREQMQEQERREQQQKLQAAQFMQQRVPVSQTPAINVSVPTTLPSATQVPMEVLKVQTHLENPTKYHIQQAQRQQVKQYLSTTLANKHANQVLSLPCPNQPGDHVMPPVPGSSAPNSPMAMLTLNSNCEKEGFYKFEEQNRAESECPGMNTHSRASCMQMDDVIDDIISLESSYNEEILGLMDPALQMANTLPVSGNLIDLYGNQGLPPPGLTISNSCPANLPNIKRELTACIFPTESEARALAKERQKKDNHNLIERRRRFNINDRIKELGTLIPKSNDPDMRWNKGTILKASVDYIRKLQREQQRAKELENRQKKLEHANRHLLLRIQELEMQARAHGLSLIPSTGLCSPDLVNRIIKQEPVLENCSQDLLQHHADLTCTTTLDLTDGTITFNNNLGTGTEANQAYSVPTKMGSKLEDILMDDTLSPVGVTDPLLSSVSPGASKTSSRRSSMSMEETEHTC
TEAD-YAP block: TEAD-YAP interaction inhibition, primary screen, TEAD-YAP interaction inhibitor project, luminescence, HEK-TIYL cells; TEAD-Gal4/YAP UAS-luciferase luminescence; inhibition, % at 9.12 µM; hit rate 1.4% among 640,000; AID 1259422, 2018; in the data active means inhibition above about 32%
Each line names hits and unclear results; the compound was inactive in the other large screens.

O=C1C2C3C=CC(C3)C2C(=O)N1c1ccc(N2CCN(CCO)CC2)c([N+](=O)[O-])c1 (stereo unspecified)	none
CCOCCn1cnc2sc(C(=O)Nc3nc4ccccc4s3)c(C)c2c1=O	TEAD-YAP block 49
COc1cccc(OCc2nc3cc(-c4cn[nH]c4C)ccc3c(=O)[nH]2)c1	TEAD-YAP block 56.0
CCN(CC)Cc1c(C(=O)N/N=C/c2cccc(OC)c2O)nnn1-c1nonc1N	MITF primary 60
C(=N\Nc1ccc2ccccc2n1)/c1ccc2c(c1)OCCO2	TEAD-YAP block 80
O=C(N/N=C/c1cc(Br)c(O)c(Br)c1)c1cc(O)c(O)c(O)c1	MITF primary 90
CCSCCOC(=O)C1=C(C)NC2=C(C(=O)CC(c3ccccc3OC)C2)C1c1cc(OC)c(OC)c(OC)c1 (stereo unspecified)	none
Oc1c(CN2CCN(c3cccc(C(F)(F)F)c3)CC2)cc(Br)c2cccnc12	TEAD-YAP block 37
Cc1cccnc1CN(C)C(=O)CC1(c2ccc(-c3ccccc3)cc2)CC(=O)N(C)C1=O (stereo unspecified)	none
COc1ccc(-c2nc(-c3ccccn3)no2)cc1	TEAD-YAP block 96.6
Oc1ccccc1-c1nc2cnccn2c1NCc1ccc2c(c1)OCO2	TEAD-YAP block 57.3
CCc1ccc2nc3sc(C(=O)NCc4ccco4)c(N)c3cc2c1	TEAD-YAP block 53
O=S(=O)(c1ccc(Cl)s1)N1CCCCCC1	none
CC(C)(C)C1CCc2c(sc(NC(=O)/C=C/C(=O)O)c2C(N)=O)C1 (stereo unspecified)	none
O=C(Cn1c2c(c3ccccc31)CCC2)Nc1nccs1	TEAD-YAP block 34.4
CCOC(=O)c1c(C)oc2ccc(O)c(C=O)c12	none
O=c1/c(=C/c2cc([N+](=O)[O-])ccc2OCc2ccc(Cl)cc2Cl)sc2nc3ccccc3n12	none
COc1ccc(/C=N/Nc2ccc(S(=O)(=O)O)cc2)cc1	none
COCC(=O)N/N=C(\C)CC(=O)NCc1ccc(OC)cc1	FBW7 act 2.1
O=C(NC1CCC(CC2CCC(NC(=O)c3ccncc3)CC2)CC1)c1ccncc1 (stereo unspecified)	TEAD-YAP block 32.3
c1ccc2c(c1)Cc1cc3ccccc3nc1-2	TEAD-YAP block 47
Cc1nc2ccccc2c(C(=O)O)c1C(=O)Nc1ccccc1	none
O=C1/C(=C/c2ccncc2)CCC/C1=C\c1ccncc1	TEAD-YAP block 59
CN(C1CCCC1)C1CCN(C(=O)CNC(=O)/C=C/c2ccc(Cl)cc2)CC1	none
Cc1cc(NCc2cccc(C(F)(F)F)c2)nc(Oc2ccccc2)n1	TEAD-YAP block 67
CCOc1ccccc1NC(=O)c1c(NC(=O)c2ccc(C)cc2)sc2c1CCC(C)C2 (stereo unspecified)	none
Cc1cc(Nc2ccc(Cl)cc2)nc(-n2nc(C)cc2C)n1	TEAD-YAP block 46.8
COc1cc(C2C=C(c3cccs3)Nc3ncnn32)cc(OC)c1OC (stereo unspecified)	TEAD-YAP block 65
CCOCCn1c2c(c3ccccc31)=NC1C=CC=CC1N=2 (stereo unspecified)	FBW7 act 2.7
c1csc(-c2nc(NC3CC3)c3ncn(-c4ccsc4)c3n2)c1	TEAD-YAP block 34
CC1=NN(C(=S)c2ccccc2)C(C)(O)C12CC2 (stereo unspecified)	TEAD-YAP block 33.0
Cc1sc(NC(=O)Cc2cccs2)nc1-c1ccc2c(c1)CC(C)N2S(C)(=O)=O (stereo unspecified)	TEAD-YAP block 52.3
Cc1cc(Br)ccc1S(=O)(=O)N1CCOCC1	none
CN1CC(=O)N2CCN(C(=O)Oc3ccc(Cl)cc3)C[C@@H]2C1=O	none
Cc1ccnc(SCc2cc(=O)c(OC(=O)c3cc(Cl)ccc3Cl)co2)n1	none
O=C(NNc1ccc([N+](=O)[O-])cc1[N+](=O)[O-])c1ccccc1	TEAD-YAP block 73.0
CCc1n[n+](CC(=O)c2ccc3c(c2)OCCO3)c(N)s1	TEAD-YAP block 63
CC(C)c1ccc(-c2cc(C(=O)O)c3ccccc3n2)cc1	TEAD-YAP block 73.5
COc1cc2sc(=NC(=O)c3ccc([N+](=O)[O-])s3)n(C)c2cc1OC	none
c1ccc2oc(-c3ccc(OC4CCNCC4)cc3)cc2c1	TEAD-YAP block 68
COc1cc(C)c(/C=C2/C(=O)NC(=O)N(Cc3ccco3)C2=O)c(OC)c1	MITF primary 64
CCCCS(=O)(=O)CC(COC(=O)c1ccccc1)S(=O)(=O)CCCC (stereo unspecified)	TEAD-YAP block 33
CCOC(=O)Nc1ccc(I)cc1	none

Screening results (PubChem BioAssay)
